Results from PubChem BioAssay (Tox21).
Records with an inconclusive call do not appear. Active and inactive are the calls of the source. Unless noted, calls come from the whole dose curve; as a rule, active = well fitted curve in the direction sought with a large enough effect in the repeat runs; inconclusive = weak or mixed curves; inactive = no such curve, though single readings can be large; an effect the other way counts as inactive or inconclusive.

What was measured:
[1] = qHTS assay to identify small molecule agonists of H2AX (AID 1224845; active = well fitted activation curve with a large enough effect in the signal ratio in the repeat runs, not every such curve was filed as active; the % refers to the signal ratio; note: potency is the fitted concentration of half-maximal effect); conditions: CHO-K1 phospho-H2AX Ser139 HTRF, 3 h; series mostly up to 154 µM
In short: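 Wild-type CHO-K1 cells, plated overnight, exposed 3hr at 37C to 15 concentrations (0.76% DMSO final). Lysed, then HTRF anti-pH2AX (S139) cryptate and anti-H2AX-d2 antibodies, 24 hr room temperature; 665/620 nm emission read.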

[2] = qHTS assay to identify small molecule agonists of the hypoxia (HIF-1) signaling pathway (AID 1224846; active = well fitted activation curve with a large enough effect in the signal ratio in the repeat runs, not every such curve was filed as active; the % refers to the signal ratio); conditions: HRE-bla ME-180 cells, beta-lactamase ratio, 17 h; series mostly up to 76.8 µM
In short: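 HRE-bla ME-180 beta-lactamase reporter cells in medium with 0.5% dialyzed FBS, pre-incubated 5 h then exposed to compounds 17 h at 37C, 5% CO2; reporter induction read with CCF4-AM FRET substrate.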

[3] = qHTS assay to identify small molecule agonists of H2AX - cell viability counter screen (AID 1224847; calls by dose curve; note: top concentration of the series differs between compounds; nearly all actives have a fitted effect of over 30% in size); conditions: CHO-K1 viability, CellTiter-Glo luminescence, 3 h; series mostly up to 154 µM
In short: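 CHO-K1 wt, 1000 cells/well, o/n 37C; cpds 15 conc, 3 h 37C, 0.76% DMSO; CellTiter-Glo, 30 min RT, luminescence.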

[4] = qHTS assay to identify small molecule antagonists of the estrogen related receptor (ERR) signaling pathway from Tox21 library (AID 1224848); conditions: ERR reporter cell line, luciferase antagonist mode, 18 h; series mostly up to 92.4 µM; note: nearly all actives have a fitted effect of over 50% in size
In short: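 Luminescent reporter read-out (ONE-Glo) from NTP's ERR cell line after 18 h treatment at 37 C with DMSO-dissolved Tox21 compounds; cells pre-plated 6 h beforehand at 2,000 per well.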

[5] = qHTS assay to identify small molecule agonists of the estrogen related receptor (ERR) signaling pathway from Tox21 library (AID 1224849; calls by dose curve; note: nearly all actives have a fitted effect of over 15% in size); conditions: ERR reporter cell line, ONE-Glo luciferase, 18 h; at 92.4 µM (top of the series) unless noted
In short: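 ERR reporter cells (NTP line) pre-incubated 6 hours at 37 C, then exposed to compounds for 18 hours at 37 C. ONE-Glo luciferase luminescence was read after 30 minutes at room temperature.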

[6] = qHTS RealTime-Glo MT Cell Viability Assay in HepG2 cells - 24 hour (AID 1224867); conditions: RealTime-Glo luminescence; series mostly up to 76.8 µM; note: nearly all actives have a fitted effect of over 50% in size
In short: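 Tox21 10K library screened in qHTS format on HepG2 cells carrying RealTime-Glo reagents. Compounds were added after a 5 h preincubation, and the luminescent signal from continuous culture was measured repeatedly during 40 h treatment.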

[7] = qHTS RealTime-Glo MT Cell Viability Assay in HEK293 cells - 32 hour (AID 1224868); conditions: RealTime-Glo luminescence; series mostly up to 76.8 µM; note: nearly all actives have a fitted effect of over 50% in size; note: potency is the fitted concentration of half-maximal effect
In short: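 Luminescence generated by NanoLuc from substrate produced by living HEK293 cells served as the viability signal. Each value reflects the reading at its stated time point during continuous 40 h compound exposure at 37 C.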

[8] = A CellTox Green Cytotoxicity Assay to monitor cytotoxicity in HEK293 cells - 0 hour (AID 1224869); conditions: CellTox Green fluorescence; series mostly up to 76.8 µM; note: nearly all actives have a fitted effect of over 50% in size
In short: (§1)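 HEK293 cells, 600/well, were preincubated 5 hours and then exposed to compounds at 37 C for up to 40 hours. A cell-impermeant cyanine dye staining dead-cell DNA was read by fluorescence at 0, 8, 16, 24, 32 and 40 h time points.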

[9] = qHTS RealTime-Glo MT Cell Viability Assay in HepG2 cells - 40 hour (AID 1224870); conditions: RealTime-Glo luminescence; series mostly up to 76.8 µM; note: nearly all actives have a fitted effect of over 50% in size
In short: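 HepG2 cells (600/well) mixed with RealTime-Glo MT reagent, settled 5 h at 37 C/5% CO2 before compound addition. Nonlytic NanoLuc luminescence from viable-cell prosubstrate reduction read repeatedly during 40 h treatment at 37 C.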

[10] = A CellTox Green Cytotoxicity Assay to monitor cytotoxicity in HEK293 cells - 40 hour (AID 1224871); conditions: CellTox Green fluorescence; series mostly up to 76.8 µM; note: nearly all actives have a fitted effect of over 45% in size
In short: as §1
% is set by controls: 0 for no effect and ±100 for the full control effect.

C1=CCC2CC=CC2C1 (stereo not given)
inactive: Potency [1] | outcome [2] | Potency [3] | Potency [4] | activity change, positive = activation [5] 1.2% | Potency [6] | Potency [7] | Potency [8] | Potency [9] | Potency [10]

COc1ccc(C2C(=O)c3ccccc3C2=O)cc1
inactive: Potency [1] | outcome [2] | Potency [3] | Potency [4] | activity change, positive = activation [5] 13.1% [at 42.5 µM] | Potency [6] | Potency [7] | Potency [8] | Potency [9] | Potency [10]

CCCCCCC(O)CCOC(C)=O (stereo not given)
inactive: Potency [1] | outcome [2] | Potency [3] | Potency [4] | activity change, positive = activation [5] -0.596% [at 240 µM] | Potency [6] | Potency [7] | Potency [8] | Potency [9] | Potency [10]

CC(C)(C)S
inactive: Potency [1] | outcome [2] | Potency [3] | Potency [4] | activity change, positive = activation [5] 4.53% | Potency [6] | Potency [7] | Potency [8] | Potency [9] | Potency [10]

COc1ccc(C(=O)NCc2ccc(OCCN(C)C)cc2)cc1OC
inactive: Potency [1] | outcome [2] | Potency [3] | Potency [4] | activity change, positive = activation [5] -0.159% [at 42.5 µM] | Potency [6] | Potency [7] | Potency [8] | Potency [9] | Potency [10]

ClC1=C(Cl)C1(Cl)Cl
inactive: Potency [1] | outcome [2] | Potency [3] | Potency [4] | activity change, positive = activation [5] 7.16% | Potency [6] | Potency [7] | Potency [8] | Potency [9] | Potency [10]

CC(=O)NNC(C)=O
inactive: Potency [1] | outcome [2] | Potency [3] | Potency [4] | activity change, positive = activation [5] 2.66% | Potency [6] | Potency [7] | Potency [8] | Potency [9] | Potency [10]

CC1CCc2nccnc21 (stereo not given)
inactive: Potency [1] | outcome [2] | Potency [3] | Potency [4] | activity change, positive = activation [5] 3.13% | Potency [6] | Potency [7] | Potency [8] | Potency [9] | Potency [10]

CCCCCCCCCCCCCC(=O)OCC(O)CO (stereo not given)
inactive: Potency [1] | outcome [2] | Potency [3] | Potency [4] | activity change, positive = activation [5] 1.85% | Potency [6] | Potency [7] | Potency [8] | Potency [9] | Potency [10]

COc1cc(NS(=O)(=O)c2ccc(N)cc2)nc(C)n1
inactive: Potency [1] | outcome [2] | Potency [3] | Potency [4] | activity change, positive = activation [5] 5.82% [at 42.5 µM] | Potency [6] | Potency [7] | Potency [8] | Potency [9] | Potency [10]

N[C@@H](Cc1cc(I)c(O)c(I)c1)C(=O)O
inactive: Potency [1] | outcome [2] | Potency [3] | Potency [4] | activity change, positive = activation [5] 2.55% [at 42.5 µM] | Potency [6] | Potency [7] | Potency [8] | Potency [9] | Potency [10]

CC(C)c1ccc(C#N)cc1
active: Potency [7] 15.5 µM
inactive: Potency [1] | outcome [2] | Potency [3] | Potency [4] | activity change, positive = activation [5] -9.84% | Potency [6] | Potency [8] | Potency [9] | Potency [10]

CC(C)(C)CCCCCCOC(=O)c1ccccc1C(=O)OCCCCCCC(C)(C)C
inactive: Potency [1] | outcome [2] | Potency [3] | Potency [4] | activity change, positive = activation [5] -3.55% | Potency [6] | Potency [7] | Potency [8] | Potency [9] | Potency [10]

CC(=O)Oc1cccc(O)c1
inactive: Potency [1] | outcome [2] | Potency [3] | Potency [4] | activity change, positive = activation [5] 5.58% [at 42.5 µM] | Potency [6] | Potency [7] | Potency [8] | Potency [9] | Potency [10]

O=C(O)c1ccc(O)cc1O
inactive: Potency [1] | outcome [2] | Potency [3] | Potency [4] | activity change, positive = activation [5] -9.45% | Potency [6] | Potency [7] | Potency [8] | Potency [9] | Potency [10]

CC(CO)(CO)C(=O)O
inactive: Potency [1] | outcome [2] | Potency [3] | Potency [4] | activity change, positive = activation [5] -0.0649% | Potency [6] | Potency [7] | Potency [8] | Potency [9] | Potency [10]

Cc1cn([C@H]2C[C@H](F)[C@@H](CO)O2)c(=O)[nH]c1=O
inactive: outcome [2] | Potency [3] | Potency [6] | Potency [7] | Potency [8] | Potency [9] | Potency [10]
active: Potency [1] 0.0438 µM

C=CC(=O)NC(C)C
inactive: Potency [1] | outcome [2] | Potency [3] | Potency [4] | activity change, positive = activation [5] 4.77% | Potency [6] | Potency [7] | Potency [8] | Potency [9] | Potency [10]

CCOc1ncc(F)c(=O)[nH]1
inactive: Potency [1] | outcome [2] | Potency [3] | Potency [6] | Potency [7] | Potency [8] | Potency [9] | Potency [10]

CCOC(=O)N1CCC(Nc2ccc(Cl)cc2N)CC1
inactive: Potency [1] | outcome [2] | Potency [3] | Potency [6] | Potency [7] | Potency [8] | Potency [9] | Potency [10]

O=c1[nH]c2cc(C(F)(F)F)c(N3CCOCC3)cc2n(CP(=O)(O)O)c1=O
inactive: Potency [1] | outcome [2] | Potency [3] | Potency [6] | Potency [7] | Potency [8] | Potency [9] | Potency [10]

COc1ccc(-c2cc(C(F)F)nn2-c2ccc(S(N)(=O)=O)cc2)cc1F
inactive: Potency [1] | outcome [2] | Potency [3] | activity change, positive = activation [5] -17.4% [at 42.5 µM] | Potency [6] | Potency [8] | Potency [9] | Potency [10]
